Results filed as inconclusive are left out. The source made the active and inactive calls. How the source made its calls: active means hit-call score of the fitted dose curve at least 0.9, where 1 is the maximum; inconclusive means response in the unintended direction; inactive means score below 0.9.
Molecular target: human Acid Phosphatase 1 (ACP1), ACP1 (gene 52) (UniProt P24666)
Assay: NVS_ENZ_hACP1: NovaScreen (NVS) Enzymatic Assay for human Acid Phosphatase 1 (ACP1) (AID 2283136)
Method in brief: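 Cell-free fluorescence read-out of phosphatase activity, substrate and product separated by mobility shift, taken 1.5 h after compound addition; protein produced in Sf9. Single 25 uM duplicate screen, followed by concentration series for actives, scored as signal loss relative to DMSO.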

Sequence of human Acid Phosphatase 1 (ACP1), ACP1 (gene 52) (P24666 whole entry, looked up): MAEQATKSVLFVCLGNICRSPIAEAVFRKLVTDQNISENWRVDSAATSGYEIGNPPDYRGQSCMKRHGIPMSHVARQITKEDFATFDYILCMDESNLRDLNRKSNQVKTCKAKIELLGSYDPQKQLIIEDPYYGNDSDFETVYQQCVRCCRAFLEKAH

| SMILES | outcome |
| --- | --- |
| NCCO | inactive |
| CCOC(=O)C(C)(C)Oc1ccc(Cl)cc1 | inactive |
| Cc1ccc2ncccc2c1 | inactive |
| CCCc1cc(=O)[nH]c(=S)[nH]1 | inactive |
| O=C(O)Cc1ccccc1Nc1c(Cl)cccc1Cl | inactive |
| FC(F)(F)C(F)(F)C(F)(F)C(F)(F)C(F)(F)C(F)(F)CCI | inactive |

Molecular target: human AKT serine/threonine Kinase 1 (AKT1), AKT1 (gene 207) (UniProt P31749)
Sequence (P31749 whole entry, looked up): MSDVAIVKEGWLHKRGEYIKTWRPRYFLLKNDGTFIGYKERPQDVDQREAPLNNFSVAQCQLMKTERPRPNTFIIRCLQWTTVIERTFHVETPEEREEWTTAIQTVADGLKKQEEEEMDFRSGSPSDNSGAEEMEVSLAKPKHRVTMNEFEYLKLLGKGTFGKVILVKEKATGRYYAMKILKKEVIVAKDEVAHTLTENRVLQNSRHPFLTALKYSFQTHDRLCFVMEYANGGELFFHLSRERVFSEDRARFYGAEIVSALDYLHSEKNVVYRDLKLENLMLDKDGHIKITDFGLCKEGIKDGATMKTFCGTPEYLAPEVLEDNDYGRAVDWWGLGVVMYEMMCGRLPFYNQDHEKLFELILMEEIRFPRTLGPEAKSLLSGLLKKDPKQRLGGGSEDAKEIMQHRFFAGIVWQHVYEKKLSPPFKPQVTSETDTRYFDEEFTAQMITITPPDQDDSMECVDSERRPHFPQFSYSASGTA
Assay: NVS_ENZ_hAKT1: NovaScreen (NVS) Enzymatic Assay for human AKT serine/threonine Kinase 1 (AKT1) (AID 2283138)
Method in brief: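 Screening first at 25 uM (duplicate), with threshold-passing chemicals re-tested in concentration series to a 50 uM maximum. Kinase activity read by fluorescence with mobility-shift separation of substrate and product, 1 h after dosing, DMSO baseline.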

| SMILES | outcome |
| --- | --- |
| NCCO | inactive |
| CCCCCCOCCO | inactive |
| CC1=C(/C=C/C(C)=C/C=C/C(C)=C/CO)C(C)(C)CCC1 | inactive |
| CCCCCCCCCCCC(=O)OC | inactive |
| Nc1ccc2c(c1)C(=O)c1ccccc1C2=O | inactive |
| CCCCCC(=O)O | inactive |
| CNC(=O)[C@H]1O[C@@H](n2cnc3c(NCc4cc(Cl)ccc4OCc4cc(C)no4)ncnc32)[C@H](O)[C@@H]1N | inactive |
| CC(C)(C)c1cc(O)c(C(C)(C)C)cc1O | inactive |
| CCCCCCCCCCCCCCCC | inactive |
| O=C(OCCCCCOC(=O)c1ccccc1)c1ccccc1 | inactive |
| CC(=O)C(C)=CC1C(C)=CCCC1(C)C (stereo unspecified) | inactive |

Molecular target: Caspase-3 (Homo sapiens) (UniProt P42574)
Sequence (P42574 whole entry, looked up): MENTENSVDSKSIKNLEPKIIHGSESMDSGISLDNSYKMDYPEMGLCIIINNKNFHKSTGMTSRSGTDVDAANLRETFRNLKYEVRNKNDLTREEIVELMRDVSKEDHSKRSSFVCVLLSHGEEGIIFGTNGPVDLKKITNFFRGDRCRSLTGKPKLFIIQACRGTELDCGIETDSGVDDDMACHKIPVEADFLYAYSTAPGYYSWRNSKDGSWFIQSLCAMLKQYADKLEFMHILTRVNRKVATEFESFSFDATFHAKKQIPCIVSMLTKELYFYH
Assay: NVS_ENZ_hCASP3: NovaScreen (NVS) Enzymatic Assay for human Caspase 3 (CASP3) (AID 2283139)
Method in brief: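 Single-concentration screening at 25 uM in duplicate, with concentration-response follow-up to a 50 uM maximum for chemicals passing the threshold. Caspase-3 (human, E. coli-expressed) activity was read as substrate fluorescence after 1 h, with loss of signal relative to DMSO.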

| SMILES | AC50 | outcome |
| --- | --- | --- |
| COc1cc(S(=O)(=O)O)c(C)cc1N=Nc1c(O)ccc2cc(S(=O)(=O)O)ccc12 | 15.3 µM (active) | – |
| Cc1nc(-c2ccc3c(c2)CCN(CCC2CCC(NC(=O)/C=C/c4ccc(F)cc4)CC2)CC3)no1 (stereo unspecified) | – | inactive |
| CCCc1cc(=O)[nH]c(=S)[nH]1 | – | inactive |

Molecular target: human Beta-secretase (BACE), BACE1 (gene 23621) (UniProt P56817)
Sequence (P56817 whole entry, looked up): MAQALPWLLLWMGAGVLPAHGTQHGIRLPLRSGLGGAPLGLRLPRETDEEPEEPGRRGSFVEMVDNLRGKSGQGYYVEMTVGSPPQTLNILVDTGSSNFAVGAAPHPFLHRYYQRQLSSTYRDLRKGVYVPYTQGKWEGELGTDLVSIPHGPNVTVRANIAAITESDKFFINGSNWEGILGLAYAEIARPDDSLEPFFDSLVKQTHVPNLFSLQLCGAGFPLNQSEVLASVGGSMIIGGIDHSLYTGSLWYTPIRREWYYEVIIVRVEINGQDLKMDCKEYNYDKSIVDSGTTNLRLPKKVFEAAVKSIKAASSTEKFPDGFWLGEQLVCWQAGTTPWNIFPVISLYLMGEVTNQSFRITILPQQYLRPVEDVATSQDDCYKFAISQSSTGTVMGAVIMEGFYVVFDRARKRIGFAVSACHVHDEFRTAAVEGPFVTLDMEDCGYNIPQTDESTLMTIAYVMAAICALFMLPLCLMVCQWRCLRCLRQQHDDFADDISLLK
Assay: NVS_ENZ_hBACE: NovaScreen (NVS) Enzymatic Assay for human Beta-secretase (BACE) (AID 2283140);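 further: hits are inhibitors that reduce fluorescent substrate signal versus DMSO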
Method in brief: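 Enzyme from SF9 cells was incubated 1 hour with compound and fluorogenic substrate, activity read by fluorescence. Single-concentration duplicates at 25 uM preceded concentration-response follow-up; fitting relative to DMSO baseline.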

| SMILES | AC50 | outcome |
| --- | --- | --- |
| CCCCC(CC)COC(=O)CC(C(=O)OCC(CC)CCCC)S(=O)(=O)O (stereo unspecified) | 1.35 µM (active) | – |
| Nc1ccccc1N | – | inactive |
| Nc1ccc2c(c1)C(=O)c1ccccc1C2=O | 2.16 µM (active) | – |
| CCOC(=O)C(C)(C)Oc1ccc(Cl)cc1 | – | inactive |
| Cc1ccc2ncccc2c1 | – | inactive |
| CCCCOC(=O)CCCCCCCCC(=O)OCCCC | 2.12 µM (active) | – |
| CCCCc1ccc2c(n1)[C@@H](c1ccc(OC)cc1C[C@H](C)C(=O)O)[C@H](C(=O)O)[C@H]2c1ccc2c(c1)OCO2 | 9.68 µM (active) | – |
| Cc1oc(-c2ccccc2)nc1CCOc1cccc2c1ccn2CCC(=O)O | 9.92 µM (active) | – |

Molecular target: human AKT serine/threonine Kinase 2 (AKT2), AKT2 (gene 208) (UniProt P31751)
Sequence (P31751 whole entry, looked up): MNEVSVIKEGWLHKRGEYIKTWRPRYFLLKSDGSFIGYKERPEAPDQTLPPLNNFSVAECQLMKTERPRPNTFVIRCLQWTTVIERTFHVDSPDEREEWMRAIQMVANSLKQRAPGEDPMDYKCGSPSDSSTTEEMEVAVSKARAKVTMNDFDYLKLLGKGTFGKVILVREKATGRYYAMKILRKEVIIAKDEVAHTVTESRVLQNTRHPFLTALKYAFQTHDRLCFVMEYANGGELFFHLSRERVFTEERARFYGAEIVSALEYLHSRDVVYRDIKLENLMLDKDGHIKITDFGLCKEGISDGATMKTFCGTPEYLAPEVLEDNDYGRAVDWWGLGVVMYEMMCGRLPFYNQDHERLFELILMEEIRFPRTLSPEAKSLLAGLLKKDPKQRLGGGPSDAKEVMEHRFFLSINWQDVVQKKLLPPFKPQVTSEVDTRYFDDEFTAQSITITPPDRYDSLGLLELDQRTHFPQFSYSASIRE
Assay: NVS_ENZ_hAKT2: NovaScreen (NVS) Enzymatic Assay for human AKT serine/threonine Kinase 2 (AKT2) (AID 2283141)
Method in brief: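 Cell-free fluorescence/electrophoretic mobility shift readout of recombinant human AKT2 activity, 1 h after chemical dosing. Duplicate primary screen at 25 uM, then singleton concentration-response up to 50 uM; loss of signal versus DMSO baseline.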

| SMILES | AC50 | outcome |
| --- | --- | --- |
| CC1(C)CC(N=C=O)CC(C)(CN=C=O)C1 (stereo unspecified) | 6.21 µM (active) | – |
| CC1=C(/C=C/C(C)=C/C=C/C(C)=C/CO)C(C)(C)CCC1 | – | inactive |
| CCCCCC(=O)O | – | inactive |
| Cc1ccc2ncccc2c1 | – | inactive |
| O=C(OCCCCCOC(=O)c1ccccc1)c1ccccc1 | – | inactive |
| CC1(C)NC(=O)NC1=O | – | inactive |
| O=c1c(O)c(-c2ccc(O)c(O)c2)oc2cc(O)cc(O)c12 | – | inactive |
| CCOC(=O)CCC(=O)OCC | – | inactive |

Reference: PubChem BioAssay (EPA / NIEHS)
